A selection: hits, their analogues and other compounds. The true share with any hit is near 10%.
G9a inh: blocks human histone lysine methyltransferase G9a; Q96KQ7; G9a H3K9 monomethylation, AlphaScreen, 2 h; Potency, µM (highest dose often 102 µM), inactives show top-dose activity, negative = inhibition, hits mostly inhibitors; 350,000 tested, 8.8% active; AID 504332; note: potency is the fitted concentration of half-maximal effect; % is set by controls: 0 for no effect and ±100 for the full control effect; nearly all actives have a fitted effect of over 75% in size
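G9a (20 nM) was preincubated 15 min with compound, then reacted 2 h at room temperature with 500 nM biotin-H3K9 peptide and 20 µM SAM. Monomethyl-H3K9 detected by AlphaScreen using anti-H3K9me1 antibody.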
BAZ2B block: blocks human BAZ2B; Q9UIF8; AlphaScreen BAZ2B-H3K14Ac peptide displacement; Potency, µM (top dose mostly 114 µM), inactives show top-dose activity change, negative = inhibition, hits mostly inhibitors; 360,000 tested, 4.4% active; AID 504333; note: potency is the fitted concentration of half-maximal effect; % is set by controls: 0 for no effect and ±100 for the full control effect; nearly all actives have a fitted effect of over 60% in size
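Protein-peptide AlphaScreen: BAZ2B 50 nM, b-H3K14Ac 50 nM, 1x PBS pH 7.4 + 0.01% Tween-20. Preincubation 30 min RT; cpd 30 min RT (top 110 uM); beads 20 min RT, light-protected.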
JMJD2A Tudor: JMJD2A Tudor domain (human) inhibition; O75164; AlphaScreen JMJD2A-Tudor / H3K4me3 peptide binding; Potency, µM (doses to about 114 µM), inactives show at the top dose activity change, negative = inhibition, actives largely listed as inhibitors; 390,000 tested, 4.4% active; note: potency is the fitted concentration of half-maximal effect; % is set by controls: 0 for no effect and ±100 for the full control effect; nearly all actives have a fitted effect of over 50% in size
Target sequence (O75164 whole entry, looked up, the tested form may be a part): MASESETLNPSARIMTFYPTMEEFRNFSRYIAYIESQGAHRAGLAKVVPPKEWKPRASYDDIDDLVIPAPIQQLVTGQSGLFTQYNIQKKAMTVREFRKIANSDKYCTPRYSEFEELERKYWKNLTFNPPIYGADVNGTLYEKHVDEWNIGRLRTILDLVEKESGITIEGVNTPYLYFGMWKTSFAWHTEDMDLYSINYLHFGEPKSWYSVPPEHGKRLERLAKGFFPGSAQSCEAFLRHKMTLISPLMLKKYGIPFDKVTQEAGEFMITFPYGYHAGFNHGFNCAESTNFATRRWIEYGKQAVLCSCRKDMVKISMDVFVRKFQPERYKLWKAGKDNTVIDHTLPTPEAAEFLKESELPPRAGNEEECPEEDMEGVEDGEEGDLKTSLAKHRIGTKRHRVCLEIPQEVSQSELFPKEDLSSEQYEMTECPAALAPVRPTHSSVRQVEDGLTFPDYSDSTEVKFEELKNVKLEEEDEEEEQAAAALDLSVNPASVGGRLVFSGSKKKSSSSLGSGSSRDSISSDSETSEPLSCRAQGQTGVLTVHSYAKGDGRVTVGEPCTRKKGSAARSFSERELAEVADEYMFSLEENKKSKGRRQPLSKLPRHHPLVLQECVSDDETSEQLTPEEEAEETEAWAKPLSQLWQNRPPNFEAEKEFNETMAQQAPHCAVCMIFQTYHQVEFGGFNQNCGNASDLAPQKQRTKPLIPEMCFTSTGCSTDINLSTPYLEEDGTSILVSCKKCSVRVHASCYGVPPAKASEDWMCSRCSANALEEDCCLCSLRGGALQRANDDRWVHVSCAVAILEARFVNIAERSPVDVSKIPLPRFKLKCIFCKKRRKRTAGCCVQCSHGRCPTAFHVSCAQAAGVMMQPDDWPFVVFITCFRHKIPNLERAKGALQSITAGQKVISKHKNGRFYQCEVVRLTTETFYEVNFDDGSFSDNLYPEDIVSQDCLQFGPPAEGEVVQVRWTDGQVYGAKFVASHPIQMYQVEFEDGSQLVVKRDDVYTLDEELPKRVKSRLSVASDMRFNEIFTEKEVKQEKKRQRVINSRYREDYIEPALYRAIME
CtBP-E1A blk: inhibitors of CtBP/E1A interaction; AlphaScreen GST-E1A/His-CtBP binding, 1536-well; hits give low values; activity change, % (test concentration not listed); 340,000 tested, 0.49% active; AID 651724; in the data active = activity change below about -65%; inconclusive = mostly about -30% to -63%; note: % is set by controls: 0 for no effect and ±100 for the full control effect
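In 5 uL wells, 23 nL compound meets equimolar GST-E1A and His-CtBP (5X stock 125 nM each) for 2 h, 37 °C. Beads (5X, 50 ug/mL) then 1 h, 37 °C, dark.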
HP1b binding inh: HP1-beta chromodomain-methylated histone interaction inhibition | P83916 | AlphaScreen HP1-beta / biotin-H3K9me3 peptide binding | Potency, µM (titrated, usually from 114 µM), without a hit: at the top dose activity change, negative = inhibition, actives largely listed as inhibitors | 390,000 tested, 0.56% active; note: potency is the fitted concentration of half-maximal effect; nearly all actives have a fitted effect of over 70% in size
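Compound inhibition of the preformed complex between 50 nM HP1-beta and 50 nM biotinylated H3K9me3 peptide was read by AlphaScreen. Buffer was PBS pH 7.4 with 0.01% Tween-20. Incubations ran 30 min at room temperature, with 10 ug/mL donor/acceptor beads.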
Six1-Eya2 blk: Six1/Eya2 interaction inhibition | Q15475+O00167 | AlphaScreen GST-Six1/His-Eya2 binding, biochemical; hits give low values | activity change, % (concentration not given with the values) | 360,000 tested, 0.56% active | AID 651725; in the data active = activity change below about -65%; inconclusive = mostly about -30% to -63%; note: % is set by controls: 0 for no effect and ±100 for the full control effect
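Six1/Eya2 binding was read as AlphaScreen signal after compounds were pinned into GST-Six1 plus His-tagged Eya2 (5X stock 250/500 nM) in pH 8.0 Tris/NaCl/TCEP buffer, beads added, then incubated 1 h, 37 C, dark.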
The depositor's hits bear a star; ! = repeats disagree; [ ] = another dose, or the depositor's remark. Unless noted, calls come from the whole dose curve; as a rule, active = well fitted inhibition curve with a large enough effect; inconclusive = small, poorly fitted or top-dose-only effect; inactive = no such curve, though single readings can be large or run the other way.

How did Cn1c(SCC(=O)N2CCN(Cc3ccccc3)CC2)nnc1-c1ccncc1 do in these assays?
G9a inh: 11.2µM*; BAZ2B block: -0.8%; JMJD2A Tudor: -9.7%; CtBP-E1A blk: 2.3; HP1b binding inh: 30.2%; Six1-Eya2 blk: -1.0

How did CN(C)S(=O)(=O)c1cc(NC(=O)CNCCN2CCOCC2)ccc1Cl do in these assays?
G9a inh: 10µM*; BAZ2B block: 50.1µM*; JMJD2A Tudor: 28.2µM*; HP1b binding inh: 26.0%; Six1-Eya2 blk: 16.1

How did CCCCCn1cc2c(c1-c1ccc(Br)cc1)c(=O)n(C)c(=O)n2C do in these assays?
G9a inh: -3.3%[59 µM]; BAZ2B block: -11.0%; JMJD2A Tudor: -11.6%; HP1b binding inh: 43.0%

Results for COc1ccc(/C=C2/CCc3ccccc3C2=O)cc1OC ?
G9a inh: -1.4%[59 µM]; BAZ2B block: inconclusive; JMJD2A Tudor: -12.3%; CtBP-E1A blk: -6.9; HP1b binding inh: 20.2%; Six1-Eya2 blk: 2.4

What do the screens show for `CN(C)c1ccc(CN(CC2CCCO2)C(=O)c2cc3ccccc3o2)cc1` (configuration not stated)?
G9a inh: 6.31µM*; BAZ2B block: 10µM*; JMJD2A Tudor: 44.7µM*; CtBP-E1A blk: -13.9; HP1b binding inh: inconclusive; Six1-Eya2 blk: inconclusive

How did COc1ccc(/C=N/NC(=S)SC)cc1OC do in these assays?
G9a inh: -33.5%; BAZ2B block: inconclusive; JMJD2A Tudor: -27.4%; CtBP-E1A blk: -17.9; HP1b binding inh: 36.2%; Six1-Eya2 blk: -15.0

Results for N#CCN1C(=O)C2CCCN2c2ccc(S(=O)(=O)N3CCOCC3)cc21 (configuration not stated) ?
G9a inh: 20µM*; BAZ2B block: -26.6%; JMJD2A Tudor: -9.7%; CtBP-E1A blk: 4.9; HP1b binding inh: 31.8%; Six1-Eya2 blk: -4.1

What do the screens show for `COc1ccc(C(C#N)N2CCC(c3ccccc3)=N2)cc1` (configuration not stated)?
G9a inh: 35.5µM*; BAZ2B block: 2.3%; JMJD2A Tudor: 3.5%; CtBP-E1A blk: 1.6; HP1b binding inh: 59.3%; Six1-Eya2 blk: 1.7

What do the screens show for `Cc1cc(=O)[nH]c(/N=C(\N)Nc2ccc3c(c2)OCCO3)n1`?
G9a inh: 22.4µM*; BAZ2B block: -24.2%; JMJD2A Tudor: -7.7%; CtBP-E1A blk: 4.3; HP1b binding inh: -17.9%; Six1-Eya2 blk: 2.9

How did COc1ccc(-c2nc(CSCC(=O)NCCc3ccc(C)cc3)c(C)o2)cc1OC do in these assays?
G9a inh: inconclusive; BAZ2B block: inconclusive; JMJD2A Tudor: -29.6%; HP1b binding inh: 28.2%

Results for O=C(CN1CCOCC1)N/N=C/c1ccco1 ?
G9a inh: -38.1%; BAZ2B block: 2.1%; JMJD2A Tudor: -8.5%; CtBP-E1A blk: -4.9; HP1b binding inh: 43.8%; Six1-Eya2 blk: -5.1

How did O=[N+]([O-])c1nn(-c2ccc(Cl)cc2)n(O)c1=NCc1cccnc1 do in these assays?
G9a inh: inconclusive; BAZ2B block: inconclusive; JMJD2A Tudor: inconclusive; CtBP-E1A blk: -8.6; HP1b binding inh: 0.7%; Six1-Eya2 blk: -17.5

What do the screens show for `Cn1c(N2CCN(c3ccccn3)CC2)nc2c1c(=O)n(Cc1ccccc1Cl)c(=O)n2C`?
JMJD2A Tudor: 0.0%; CtBP-E1A blk: 33.6; HP1b binding inh: 48.3%; Six1-Eya2 blk: 22.8

How did CCOc1cc(/C=N/Nc2nc3ccccc3[nH]2)cc(Br)c1OCC(=O)N(C)C do in these assays?
G9a inh: 15.5%; BAZ2B block: -16.0%; JMJD2A Tudor: -22.4%; CtBP-E1A blk: -17.3; HP1b binding inh: 25.1%; Six1-Eya2 blk: inconclusive

What do the screens show for `Cc1ccc(NC(=O)NC2OC(=O)c3ccccc32)cc1` (configuration not stated)?
JMJD2A Tudor: -15.4%; CtBP-E1A blk: 4.3; HP1b binding inh: 2.2%; Six1-Eya2 blk: 7.1

Results for Cc1ccc2c(c1)CCCN2C(=O)Nc1ccc2c(c1)OCO2 ?
G9a inh: inconclusive; BAZ2B block: inconclusive; JMJD2A Tudor: 56.2µM*; CtBP-E1A blk: -12.1; HP1b binding inh: -37.2%; Six1-Eya2 blk: -11.9

How did COc1ccc(-c2cc(C(F)(F)F)nc(-n3nc(C(F)(F)F)cc3C)n2)cc1 do in these assays?
G9a inh: 47.9%[59 µM]; BAZ2B block: 31.6%; JMJD2A Tudor: 33.1%; HP1b binding inh: 109.8%

How did COc1cccc(/C=C2\SC(=S)N(NS(=O)(=O)c3ccccc3)C2=O)c1OC do in these assays?
G9a inh: 39.8µM*; BAZ2B block: -38.3%; JMJD2A Tudor: inconclusive; HP1b binding inh: -0.4%; Six1-Eya2 blk: -8.0

What do the screens show for `Cc1cc2ccccc2nc1SCC(=O)NC1CCCC1`?
G9a inh: 2.2%; BAZ2B block: 3.7%; JMJD2A Tudor: 14.1µM*; CtBP-E1A blk: 1.9; HP1b binding inh: -1.2%; Six1-Eya2 blk: 10.6

What do the screens show for `CN(CC(=O)Nc1ccc(N2CCOCC2)cc1)C(=O)c1cc(S(=O)(=O)N(C)C)ccc1Cl`?
G9a inh: inconclusive; BAZ2B block: -18.7%; JMJD2A Tudor: -16.6%; CtBP-E1A blk: 1.3; HP1b binding inh: 4.0%; Six1-Eya2 blk: 7.6

Results for Nc1c2c(nc3ccc(Br)cc13)N(Cc1ccccc1)CC2 ?
G9a inh: inconclusive; BAZ2B block: -11.3%; JMJD2A Tudor: inconclusive; HP1b binding inh: 3.6%; Six1-Eya2 blk: -1.7

What do the screens show for `O=C(NC(=S)Nc1ccc(N2CCOCC2)c(Cl)c1)c1cccs1`?
G9a inh: 1.1%; BAZ2B block: 35.5µM*; JMJD2A Tudor: inconclusive; CtBP-E1A blk: -7.8; HP1b binding inh: -4.7%; Six1-Eya2 blk: -11.5

What do the screens show for `Cc1ccc2nc(-c3ccccc3)cn2c1`?
G9a inh: 19.7%[12.7 µM]; BAZ2B block: -8.1%; JMJD2A Tudor: -23.8%; CtBP-E1A blk: -2.1; HP1b binding inh: -4.5%; Six1-Eya2 blk: 0.5

What do the screens show for `Cc1ccc(S(=O)(=O)N2CCN(c3nc(-c4ccc(C)s4)nc4ccccc34)CC2)cc1`?
JMJD2A Tudor: -16.3%; HP1b binding inh: 30.1%

Results for Cc1ccc2ccc(C(Nc3cccc(C(F)(F)F)c3)c3cccnc3)c(O)c2n1 (configuration not stated) ?
G9a inh: 10µM*; BAZ2B block: -25.2%; JMJD2A Tudor: inconclusive; HP1b binding inh: 4.7%; Six1-Eya2 blk: -4.7

How did Oc1ccc(C2C[C@H]3CC[C@@H]2C3)cc1O (some centres not stated) do in these assays?
G9a inh: 1µM*; BAZ2B block: inconclusive; JMJD2A Tudor: 20µM*; CtBP-E1A blk: 6.0; HP1b binding inh: 79.4µM*; Six1-Eya2 blk: -3.9

How did CC(C)COc1ccc(C(=O)N(Cc2cccc(F)c2)C2CCS(=O)(=O)C2)cc1 (configuration not stated) do in these assays?
G9a inh: -4.5%[59 µM]; BAZ2B block: -12.0%; JMJD2A Tudor: -23.3%; HP1b binding inh: 10.6%

Bioassay records: PubChem, National Center for Advancing Translational Sciences (NCATS)
